Measurements: PubChem BioAssay (NCI)
The panel holds about 83,000 compounds, 20% with a hit somewhere; the sample as a whole holds those more often.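 Values shown are percent growth following 48 h exposure of cells in 96-well plates to a single concentration of compound; below 10 was considered active.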 Calls of active or inactive are those of the source.

Key:
Assay in all cases: NCI-60 one-dose screen, 48 h (100 = growth as untreated, 0 = no growth, -100 = all killed)
Conditions in all cases: 10 µM unless noted
HCT-15 colon = system: HCT-15 colon
HT29 colon = system: HT29 colon
SNB-75 CNS = system: SNB-75 CNS
SNB-19 CNS = system: SNB-19 CNS
U251 CNS = system: U251 CNS
PC-3 prostate = system: PC-3 prostate
SK-MEL-5 melanoma = system: SK-MEL-5 melanoma
UACC-62 melanoma = system: UACC-62 melanoma
LOX IMVI melanoma = system: LOX IMVI melanoma
SK-MEL-28 melanoma = system: SK-MEL-28 melanoma
SK-MEL-2 melanoma = system: SK-MEL-2 melanoma
SN12C renal = system: SN12C renal
UO-31 renal = system: UO-31 renal
TK-10 renal = system: TK-10 renal
ACHN renal = system: ACHN renal
CAKI-1 renal = system: CAKI-1 renal
A498 renal = system: A498 renal
CCRF-CEM leukemia = system: CCRF-CEM leukemia
MOLT-4 leukemia = system: MOLT-4 leukemia
EKVX NSCLC = system: EKVX NSCLC

Measured: growth

COC1CC(N)C2OC(c3ccccc3)OCC2O1 (stereo unspecified)
inactive: HCT-15 colon 97.1% | HT29 colon 103% | SNB-75 CNS 71.4% | SNB-19 CNS 103% | U251 CNS 99.8% | PC-3 prostate 105% | SK-MEL-5 melanoma 105% | UACC-62 melanoma 101% | LOX IMVI melanoma 98.8% | SK-MEL-28 melanoma 105% | SK-MEL-2 melanoma 114% | SN12C renal 99.3% | UO-31 renal 97.6% | TK-10 renal 101% | ACHN renal 99.3% | CAKI-1 renal 96.8% | A498 renal 111% | CCRF-CEM leukemia 93.3% | MOLT-4 leukemia 100%

CSC1=NC(=Nc2c(C)cccc2C)C2(CCC(C(C)(C)C)CC2)N1c1ccc(Cl)cc1 (stereo unspecified)
inactive: HCT-15 colon 31.9% | HT29 colon 25.5% | SNB-75 CNS 74.8% | SNB-19 CNS 75.3% | U251 CNS 30.6% | PC-3 prostate 47.9% | SK-MEL-5 melanoma 47.6% | UACC-62 melanoma 73.8% | LOX IMVI melanoma 20.8% | SK-MEL-28 melanoma 79.5% | SK-MEL-2 melanoma 49.9% | SN12C renal 42.1% | UO-31 renal 34.8% | TK-10 renal 61.3% | ACHN renal 34.5% | CAKI-1 renal 12% | A498 renal 71.5% | CCRF-CEM leukemia 36.9% | MOLT-4 leukemia 23.5%

O=c1c2sc3ccccc3c2nnn1-c1ccc(F)c(Cl)c1
active: ACHN renal 4.64%
inactive: HCT-15 colon 56.7% | HT29 colon 69.9% | SNB-75 CNS 39.5% | SNB-19 CNS 61.1% | U251 CNS 59.1% | PC-3 prostate 54.8% | SK-MEL-5 melanoma 67.3% | UACC-62 melanoma 78.4% | LOX IMVI melanoma 58.1% | SK-MEL-28 melanoma 72.7% | SK-MEL-2 melanoma 75.4% | SN12C renal 70.2% | UO-31 renal 18.1% | TK-10 renal 29% | CAKI-1 renal 35.6% | A498 renal 56.6% | CCRF-CEM leukemia 48.6% | MOLT-4 leukemia 34.3%

Cc1cc(C)cc(Nc2cc(C)nc3nc(C(F)(F)F)nn23)c1
active: UACC-62 melanoma -33.8% | UO-31 renal 2.04%
inactive: HCT-15 colon 30.4% | HT29 colon 41.5% | SNB-75 CNS 61.6% | SNB-19 CNS 45.7% | U251 CNS 31.5% | PC-3 prostate 57.1% | SK-MEL-5 melanoma 32.1% | LOX IMVI melanoma 24.1% | SK-MEL-28 melanoma 50.8% | SK-MEL-2 melanoma 22.6% | SN12C renal 31.9% | TK-10 renal 46.1% | ACHN renal 28.6% | CAKI-1 renal 12.4% | A498 renal 67% | CCRF-CEM leukemia 16.9% | MOLT-4 leukemia 18.4%

COc1cc(C2Nc3ccccc3S2)cc(CN2CCOCC2)c1O (stereo unspecified)
inactive: HCT-15 colon 52.3% | HT29 colon 93.4% | SNB-75 CNS 46% | SNB-19 CNS 75.9% | U251 CNS 86.7% | PC-3 prostate 82.1% | SK-MEL-5 melanoma 50.6% | UACC-62 melanoma 57.3% | LOX IMVI melanoma 78.2% | SK-MEL-28 melanoma 68.6% | SK-MEL-2 melanoma 64.4% | EKVX NSCLC 102% | SN12C renal 91.9% | TK-10 renal 84.7% | ACHN renal 88.3% | CAKI-1 renal 74% | A498 renal 73.3% | CCRF-CEM leukemia 80.1% | MOLT-4 leukemia 25.3%

O=[N+]([O-])c1cccc([I+]c2ccccc2)c1
active: SK-MEL-5 melanoma -2.62%
inactive: HCT-15 colon 52.5% | HT29 colon 27.3% | SNB-75 CNS 46.9% | SNB-19 CNS 71.3% | U251 CNS 52.1% | PC-3 prostate 59.1% | UACC-62 melanoma 52.2% | LOX IMVI melanoma 36.2% | SK-MEL-28 melanoma 61.5% | SK-MEL-2 melanoma 76.1% | SN12C renal 52.4% | UO-31 renal 43.6% | TK-10 renal 67.5% | ACHN renal 63.3% | CAKI-1 renal 46% | A498 renal 40.5% | CCRF-CEM leukemia 15.8% | MOLT-4 leukemia 12.6%

CCc1ccc(Nc2ncnc3c2cnn3-c2cccc(Br)c2)cc1
inactive: HCT-15 colon 101% | HT29 colon 108% | SNB-75 CNS 78.4% | SNB-19 CNS 95.3% | U251 CNS 94.3% | PC-3 prostate 94.9% | SK-MEL-5 melanoma 96.6% | UACC-62 melanoma 91.7% | LOX IMVI melanoma 96.3% | SK-MEL-28 melanoma 107% | SK-MEL-2 melanoma 108% | SN12C renal 101% | UO-31 renal 85.6% | TK-10 renal 107% | ACHN renal 108% | CAKI-1 renal 89.3% | A498 renal 70.7% | CCRF-CEM leukemia 131% | MOLT-4 leukemia 101%

O=C(/C=C/c1ccccc1)n1c(-c2ccccc2)nc2ccccc21
inactive: HCT-15 colon 98.2% | HT29 colon 110% | SNB-75 CNS 85.6% | SNB-19 CNS 94.7% | U251 CNS 96.2% | PC-3 prostate 95.6% | SK-MEL-5 melanoma 97.4% | UACC-62 melanoma 103% | LOX IMVI melanoma 100% | SK-MEL-28 melanoma 108% | SK-MEL-2 melanoma 112% | SN12C renal 101% | UO-31 renal 89.8% | TK-10 renal 101% | ACHN renal 104% | CAKI-1 renal 107% | A498 renal 85.8% | CCRF-CEM leukemia 97.8% | MOLT-4 leukemia 99.1%

Cc1cc(NC(=O)C2c3ccccc3C(=O)N(CC(C)C)C2c2cccs2)no1 (stereo unspecified)
active: HCT-15 colon 7.04% | HT29 colon -29.4% | PC-3 prostate 9.17% | UACC-62 melanoma -84.5% | LOX IMVI melanoma -85.3% | SK-MEL-28 melanoma -86.8% | SN12C renal -30.9% | UO-31 renal -89.7% | TK-10 renal -5.69% | ACHN renal 0.299% | CAKI-1 renal -40.1% | CCRF-CEM leukemia -13%
inactive: SNB-75 CNS 61.4% | SNB-19 CNS 81.9% | U251 CNS 21.2% | SK-MEL-5 melanoma 14.2% | SK-MEL-2 melanoma 50.7% | A498 renal 113% | MOLT-4 leukemia 16.7%

CNCCCNc1ccnc2cc(Cl)ccc12
active: HCT-15 colon 6.57% | HT29 colon -33.1% | SNB-75 CNS -52.8% | SNB-19 CNS -1.63% | U251 CNS 0.589% | PC-3 prostate 1.91% | SK-MEL-5 melanoma -96.1% | UACC-62 melanoma -75.2% | LOX IMVI melanoma -49.8% | SK-MEL-28 melanoma -96.3% | SK-MEL-2 melanoma -64.5% | SN12C renal 2.75% | UO-31 renal -34.4% | TK-10 renal -11.4% | ACHN renal -31.6% | CAKI-1 renal -29.7% | A498 renal -78.2% | CCRF-CEM leukemia -17.1% | MOLT-4 leukemia 2.58%

CCC1CCc2nc3sc(C(=O)Nc4cccc(F)c4)c(N)c3cc2C1 (stereo unspecified)
inactive: HCT-15 colon 31.7% | HT29 colon 33.5% | SNB-75 CNS 51.7% | SNB-19 CNS 76.9% | U251 CNS 56.3% | PC-3 prostate 63.6% | SK-MEL-5 melanoma 41.9% | UACC-62 melanoma 39.5% | LOX IMVI melanoma 61.3% | SK-MEL-28 melanoma 59.7% | SK-MEL-2 melanoma 63.3% | SN12C renal 94.4% | UO-31 renal 67.2% | TK-10 renal 77% | ACHN renal 67.9% | CAKI-1 renal 57.9% | A498 renal 50.5% | CCRF-CEM leukemia 47.9% | MOLT-4 leukemia 37.5%

Cn1c(=O)c2[nH]c(Cc3ccc4c(c3)OCO4)nc2n(C)c1=O
inactive: HCT-15 colon 93.8% | HT29 colon 120% | SNB-75 CNS 95.3% | SNB-19 CNS 101% | U251 CNS 110% | PC-3 prostate 86.1% | SK-MEL-5 melanoma 108% | UACC-62 melanoma 98% | LOX IMVI melanoma 99.5% | SK-MEL-28 melanoma 106% | SK-MEL-2 melanoma 122% | EKVX NSCLC 97.8% | SN12C renal 95.1% | TK-10 renal 113% | ACHN renal 92.1% | CCRF-CEM leukemia 87% | MOLT-4 leukemia 122%

CO[C@@]12[C@@H]3NC3CN1C1=C(C(=O)C(N)=C(C)C1=O)[C@@H]2COC(N)=O (stereo partly specified)
active: HT29 colon -18.1% | SNB-75 CNS 2.19% | SK-MEL-5 melanoma -96% | UACC-62 melanoma -15.9% | LOX IMVI melanoma -50.2% | SK-MEL-2 melanoma -11.2% | TK-10 renal 9.47% | ACHN renal -10.3% | A498 renal -82.9%
inactive: HCT-15 colon 26.4% | SNB-19 CNS 18.3% | U251 CNS 13.4% | PC-3 prostate 41.8% | SK-MEL-28 melanoma 23% | EKVX NSCLC 49.6% | SN12C renal 24.6% | CAKI-1 renal 14.9% | CCRF-CEM leukemia 27.1%

Brc1ccccc1Cn1c(-c2cncs2)nc2ccccc21
inactive: HCT-15 colon 82.8% | HT29 colon 80.7% | SNB-75 CNS 53% | SNB-19 CNS 84.6% | U251 CNS 84.8% | PC-3 prostate 57.2% | SK-MEL-5 melanoma 76.2% | UACC-62 melanoma 70.1% | LOX IMVI melanoma 75.8% | SK-MEL-28 melanoma 104% | SK-MEL-2 melanoma 95.4% | SN12C renal 85.1% | UO-31 renal 44.9% | TK-10 renal 82.6% | ACHN renal 72.8% | CAKI-1 renal 74.4% | A498 renal 71.6% | CCRF-CEM leukemia 78% | MOLT-4 leukemia 77.6%

[O-]/[N+](=C\c1ccccc1)CC1(O)CCCCC1
inactive: HCT-15 colon 98.4% | HT29 colon 102% | SNB-75 CNS 81.1% | SNB-19 CNS 99.4% | U251 CNS 97.6% | PC-3 prostate 108% | SK-MEL-5 melanoma 105% | UACC-62 melanoma 102% | LOX IMVI melanoma 101% | SK-MEL-28 melanoma 106% | SK-MEL-2 melanoma 111% | SN12C renal 94.5% | UO-31 renal 96.3% | TK-10 renal 103% | ACHN renal 99.2% | CAKI-1 renal 104% | A498 renal 82.9% | CCRF-CEM leukemia 101% | MOLT-4 leukemia 106%

C/C(=N\OC(=O)Nc1cccc(Cl)c1)c1ccccc1
inactive: HCT-15 colon 94.2% | HT29 colon 94.4% | SNB-75 CNS 80.4% | SNB-19 CNS 106% | U251 CNS 93.5% | PC-3 prostate 94% | SK-MEL-5 melanoma 94.8% | UACC-62 melanoma 93.7% | LOX IMVI melanoma 110% | SK-MEL-28 melanoma 95.2% | SK-MEL-2 melanoma 106% | SN12C renal 95% | UO-31 renal 82.8% | TK-10 renal 109% | ACHN renal 101% | CAKI-1 renal 106% | A498 renal 42.8% | CCRF-CEM leukemia 89.1% | MOLT-4 leukemia 89.9%
